Assay outcomes: PubChem, National Center for Advancing Translational Sciences (NCATS)
Cruzain inh noDet – blocks cruzain activity in detergent-free assay; purified cruzain, Z-FR-AMC fluorescence, no detergent; Potency, µM, hits mostly inhibitors; 2.3% of 200,000 active; also: nearly all actives have a fitted effect of over 40% in size
Target sequence (P25779 123-467 limits assumed): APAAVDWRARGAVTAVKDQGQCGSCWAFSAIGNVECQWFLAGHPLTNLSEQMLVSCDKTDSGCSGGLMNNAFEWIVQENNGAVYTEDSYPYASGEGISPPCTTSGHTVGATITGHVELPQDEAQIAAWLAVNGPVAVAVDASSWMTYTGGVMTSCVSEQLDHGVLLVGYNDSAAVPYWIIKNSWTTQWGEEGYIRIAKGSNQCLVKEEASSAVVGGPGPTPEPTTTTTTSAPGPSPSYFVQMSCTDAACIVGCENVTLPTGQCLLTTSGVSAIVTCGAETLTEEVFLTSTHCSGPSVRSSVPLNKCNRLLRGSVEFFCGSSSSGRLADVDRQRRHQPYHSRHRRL
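Detergent-free condition (0.00005% Triton X-100) in acetate buffer pH 5.5 with DTT. 1.5 nM enzyme and compound were pre-mixed 15 min, then 2 uM Z-FR-AMC substrate added; reaction progress from fluorescence change between first and third reads (60 s).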
Cruzain Triton – inhibitors of Trypanosoma cruzi cruzain with detergent; P25779; purified cruzain, Z-FR-AMC fluorescence, 0.01% Triton; Potency, µM, most hits filed as inhibitors; 0.43% of 200,000 active; AID 1478; also: nearly all actives have a fitted effect of over 40% in size
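Detergent-containing arm of a paired screen for aggregation-based inhibition: 0.01% Triton X-100 present. Cruzain at 1.5 nM cleaved 2 uM Z-FR-AMC at pH 5.5 with 5 mM DTT; AMC fluorescence gain over 60 s measured activity.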
A number is an active result; i = inactive; ? = inconclusive. In the library only some 2.4% were active in any assay of this set; here they are far more common. Calls follow the shape of the dose curve; as a rule, active = well fitted curve in the direction sought with a large enough effect; inconclusive = small, poorly fitted or top-dose-only effect, or another doubt; inactive = no such curve, though single readings can be large; an effect the other way counts as inactive or inconclusive.

SMILES	Cruzain inh noDet	Cruzain Triton
CC1=C(C(=O)Nc2ccc(Cl)cc2)C(c2ccccc2)n2ncc(C(=O)Nc3ccccc3)c2N1 (configuration not stated)	?	i
COc1ccccc1N1CCN(C(=O)CN2C(=O)COc3ccc(S(=O)(=O)N4CCC(C)CC4)cc32)CC1	?	i
COc1ccccc1-n1c(SCC(=O)c2ccc(O)cc2O)nc2cc([N+](=O)[O-])ccc21	13µM	i
Nc1ccccc1O.O.O=C(O)[C@H]1[O][Sb][O][C@H]1C(=O)O	i	i
CCOc1ccccc1NC(=O)c1c(NC(=O)COc2ccccc2)sc2c1CCCCC2	i	i
O=C(Cc1ccc(NC(=O)N2CCCCc3ccccc32)cc1)Nc1ccccc1Br	?	i
CCS(=O)(=O)N1Cc2ccccc2CC1C(=O)Nc1nnc(SCc2ccc(C#N)cc2)s1 (configuration not stated)	25µM	i
COCCCNC(=O)CSc1nc(-c2ccc(OC)cc2)[nH]c1-c1ccc(OC)cc1	i	i
Cc1ccc(C(=O)COC(=O)c2ccccc2NC(=O)c2ccccc2)cc1[N+](=O)[O-]	?	i
COc1cccc(NC(=O)CSc2nc3c([nH]c4ccccc43)c(=O)n2-c2cc(C)cc(C)c2)c1	16µM	i
C=CCOC(=O)/C(=C\C=C\c1ccccc1)NC(=O)c1ccccc1	?	14µM
COc1ccc(-c2cc(C)no2)cc1S(=O)(=O)NCc1cccs1	i	i
Cc1ccn2c(Nc3ccccc3)c(-c3c[nH]c4ccccc34)nc2c1	13µM	i
O=C(Nc1ccc(-c2nc3ccccc3s2)c(O)c1)C1=COCCO1	?	15.8µM
O=[N+]([O-])c1ccc(N2CCN(S(=O)(=O)c3ccccc3)CC2)cc1NCC1CCCO1 (configuration not stated)	i	i
Cc1cccc(NC(=O)Nc2nnc(N3CCCC3)s2)c1	?	i
Cc1cccc(C(=O)Nc2sc3c(c2C#N)CCCCC3)c1	?	i
CCOC(=O)c1ccc(-n2c(CCC(=O)O)ccc2-c2ccc(Br)cc2)cc1	i	i
Cc1ccccc1/C=C(\C#N)c1nc(-c2ccc(Cl)cc2)cs1	i	i
CSc1ccc(/C=C/c2nc3ccccc3n2S(=O)(=O)c2cccc(Cl)c2)cc1	i	i
CCc1cccc(-n2c(=O)c3cccnc3n2CC(=O)Nc2ccc(OC)c(Cl)c2)c1	25.1µM	i
COc1ccc(C(=O)N/N=C/c2ccc(OC(=O)c3cccs3)cc2)cc1	?	i
COc1ccccc1-n1c(SCC(=O)NC2CCS(=O)(=O)C2)nc2cc([N+](=O)[O-])ccc21 (configuration not stated)	?	i
COc1ccc(N2C(=O)CCSC23C(=O)N(Cc2ccc(F)cc2)c2ccccc23)cc1 (configuration not stated)	i	i
Cc1ccc(C2Nc3ccccc3-n3c(-c4ccccc4)c4c(=O)n(C)c(=O)n(C)c4c32)o1 (configuration not stated)	i	i
SMILES	Cruzain inh noDet	Cruzain Triton
Cc1nc(SCC(=O)Nc2ccc(F)cc2)c(C#N)c(C)c1CC(=O)c1ccc(Br)cc1	?	i
Cc1[nH]c2ccccc2c1CCNC(=O)c1ccc2c(c1[N+](=O)[O-])C(=O)c1ccccc1C2=O	10µM	i
Cc1ccc2c(c1)nc(SCC(O)c1ccc(Br)cc1)n2C (configuration not stated)	i	i
Cc1ccc(N2C(=O)CSC23C(=O)N(CC(=O)Nc2ccc(C(C)C)cc2)c2ccccc23)cc1C (configuration not stated)	?	i
O=C(N/N=C\c1cn(-c2ccccc2)nc1-c1ccccc1)c1ccc(Br)o1	25.1µM	i
Cc1ccc2c3c(c(SCC(=O)Nc4nccs4)nc2c1)CCCC3	i	i
Cc1ccc(/C=C/C(=O)Nc2sc3c(c2C#N)CCCC3)o1	7.9µM	i
COc1cc2c(cc1NC(=O)Nc1ccccc1)oc1ccccc12	?	i
CCc1c(C)sc(NC(=O)c2cc(-c3ccc(O)cc3)on2)c1C#N	7.9µM	i
O=C(CSc1ccccc1)Nc1nnc(COc2ccc(Cl)cc2)s1	i	i
COc1ccc(N(C)S(=O)(=O)c2cccc(C(=O)OCC(=O)Nc3sc4c(c3C#N)CCCCC4)c2)cc1	12.6µM	i
CC(=O)Nc1ccc(-c2cc(-c3ccc(NC(C)=O)cc3)nc(-c3ccc(NC(C)=O)cc3)n2)cc1	32µM	?
CCOCCn1cnc2sc(C(=O)Nc3ccccc3C(=O)OC)c(C)c2c1=O	i	i
Cc1cc(C)c(NC(=O)C(C)Sc2nc3ccc(N4C(=O)c5ccccc5C4=O)cc3s2)c(C)c1 (configuration not stated)	6.3µM	i
c1coc(CN2CN=C(Nc3nc4ccccc4s3)NC2)c1	13µM	?
CCCN(c1ccccc1CC)S(=O)(=O)c1ccc2c(c1)CC(C)N2C(=O)C1CC1 (configuration not stated)	i	i
O=C(Cn1cnc2c(cnn2-c2ccc(Cl)cc2)c1=O)NCCc1ccccc1	25.1µM	i
Cc1cc(O)ccc1Nc1nc(-c2sc(N)nc2C)cs1	?	i
CCc1ccc(CNC(=O)c2ccc3c(c2)c(C)c(C)n3Cc2ccccc2)cc1	32µM	i
Cc1ccc(OCC(=O)Nc2ccc(S(=O)(=O)Nc3ncccn3)cc2)c(C(C)(C)C)c1	?	i
COc1ccc(C(CC(=O)Nc2cc(Cl)c(OC)cc2OC)N2Cc3ccccc3C2=O)cc1 (configuration not stated)	i	i
CCN(CC)c1cc(C)nc2nc(-c3ccc(C)cc3)nn12	i	i
CCOC(=O)c1c(NC(=O)CSc2c[nH]c3ccccc23)sc2c1CCC2	32µM	i
N#Cc1ccccc1Cn1c(SCC(=O)Nc2ccc(F)cc2)nc2ccccc21	?	i
COc1ccc(/C=N/N2CCN(C3c4ccccc4-c4ccccc43)CC2)cc1O	i	i
SMILES	Cruzain inh noDet	Cruzain Triton
O=C(NCc1ccco1)c1cc(-c2cccs2)nc2ccccc12	i	i
CCCCOc1ccc(Cn2c(=O)sc3ccccc32)cc1OC	i	i
CC(=O)NCCNC(=O)c1ccc2c(=O)n(CCc3ccccc3)c(=O)[nH]c2c1	i	i
CC(=O)Nc1ccc(NC(=O)c2ccc3c(c2)N(Cc2cccc(Cl)c2)C(=O)c2ccccc2S3(=O)=O)cc1	i	i
CCOc1ccc(C(=O)Nc2cccc(C(=O)OCc3cc(=O)n4nc(C5CC5)sc4n3)c2)cc1	i	i
Cc1ccccc1C(=O)NNC(=O)c1ccc(F)cc1	i	i
Cc1nnc(-c2ccc(Oc3ccc(Br)cc3)c([N+](=O)[O-])c2)o1	i	i
O=C(CSc1nnc(-c2ccccc2)o1)n1c2c(c3ccccc31)CCCC2	25.1µM	i
CCOc1ccccc1OCC(=O)Nc1ccc(Cl)cc1Cl	i	i
O=C(Cn1cnc2c(cnn2-c2ccc(F)cc2)c1=O)NCC1CCCO1 (configuration not stated)	i	i
